“And” between values parts separate entries of the source, which are not always exact repeats. Equal entries are not always repeated. Records with an inconclusive call do not appear. A call without a number means that no potency is given here. Some structures have more than one record in an assay (separate samples or runs), and their calls can disagree. The source made the active and inactive calls. Unless noted, calls follow the shape of the dose curve; as a rule, active = well fitted curve in the direction sought with a large enough effect in the repeat runs; inconclusive = weak or mixed curves; inactive = no such curve, though single readings can be large; an effect the other way counts as inactive or inconclusive.
What was measured:
[1] = qHTS assay to identify small molecule that activate the aryl hydrocarbon receptor (AhR) signaling pathway - cell viability counter screen (AID 743086); also: nearly all actives have a fitted effect of over 45% in size; also: potency is read from the fitted curve at half-maximal effect
How it was run: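 HepG2-AhR-luc (HG2L7.5c1) cells, 4000/well, treated 24 h at 37 C with compound; viability measured as CellTiter-Fluor fluorescence after 30 min in the same wells as the luciferase read.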

[2] = target: Peroxisome proliferator-activated receptor gamma (Homo sapiens) (UniProt P37231); assay: qHTS assay to identify small molecule agonists of the peroxisome proliferator-activated receptor gamma (PPARg) signaling pathway (AID 743094; active = well fitted activation curve with a large enough effect in the signal ratio in the repeat runs, not every such curve was filed as active; the % refers to the signal ratio)
How it was run: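 Quantitative HTS agonist mode: stable HEK293H line with UAS-beta-lactamase reporter under PPARg control, 17 h compound exposure at 37C, fluorescence after 1 h FRET substrate loading at room temperature.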

[3] = target: Peroxisome proliferator-activated receptor gamma (Homo sapiens) (UniProt P37231); assay: qHTS assay to identify small molecule antagonists of the peroxisome proliferator-activated receptor gamma (PPARg) signaling pathway (AID 743191; calls by dose curve; also: nearly all actives have a fitted effect of over 30% in size; also: potency is read from the fitted curve at half-maximal effect)
How it was run: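 GeneBLAzer PPARg UAS-bla HEK293H cells, 5 h post-plating, exposed to compounds 17 h at 37C. LiveBLAzer B/G FRET substrate added for 1 h at room temperature; beta-lactamase reporter read by fluorescence intensity.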

[4] = qHTS assay to identify small molecule antagonists of the peroxisome proliferator-activated receptor gamma (PPARg) signaling pathway - cell viability counter screen (AID 743194); details: Potency: co-treated with 50 nM rosiglitazone; also: nearly all actives have a fitted effect of over 55% in size
How it was run: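 Cytotoxicity counter screen in PPARg-bla HEK293H cells, same wells as reporter assay. Compounds plus 50 nM rosiglitazone (final) for 17 h at 37 C, then viability read by CellTiter-Glo luminescence.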

[5] = qHTS assay for small molecule agonists of the antioxidant response element (ARE) signaling pathway - cell viability counter screen (AID 743203; calls by dose curve; also: nearly all actives have a fitted effect of over 55% in size; also: potency is read from the fitted curve at half-maximal effect)
How it was run: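 Seeded at 2,000 cells/well, ARE-bla HepG2 cells were incubated 5 hrs before compound addition. After 16 hrs of treatment at 37C with 5% CO2, CellTiter-Glo reagent was added and luminescence read 30 min later.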

[6] = qHTS assay for small molecule activators of the heat shock response signaling pathway - cell viability counter screen (AID 743209); also: nearly all actives have a fitted effect of over 50% in size; also: potency is read from the fitted curve at half-maximal effect
How it was run: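 First, HSE-bla HeLa cells were seeded at 1500 cells/well and kept overnight at 37 C. Next, compounds were pinned in and incubated 5 h. After the FRET substrate step, CellTiter-Glo was added and luminescence read 30 min later.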

[7] = qHTS assay to identify small molecule agonists of the peroxisome proliferator-activated receptor delta (PPARd) signaling pathway - cell viability counter screen (AID 743211); also: nearly all actives have a fitted effect of over 55% in size; also: potency is read from the fitted curve at half-maximal effect
How it was run: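 Luminescent ATP viability assay (CellTiter-Glo, 30 min RT) in UAS-bla HEK293H cells carrying the PPAR delta reporter construct, 3000 cells/well, after a 17 h compound treatment at 37 C.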

[8] = qHTS assay to identify small molecule antagonists of the peroxisome proliferator-activated receptor delta (PPARd) signaling pathway - cell viability counter screen (AID 743213); also: nearly all actives have a fitted effect of over 50% in size; also: potency is read from the fitted curve at half-maximal effect
How it was run: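 Luminescence from CellTiter-Glo, added after the bla read and incubated 30 min at room temperature, gives viability of HEK293H PPARd-bla cells exposed to compounds for 17 h at 37 C with 300 nM L165041.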

[9] = qHTS assay to identify small molecule agonists of the farnesoid-X-receptor (FXR) signaling pathway - cell viability counter screen (AID 743218); also: nearly all actives have a fitted effect of over 45% in size; also: potency is read from the fitted curve at half-maximal effect
How it was run: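 Cytotoxicity counter-screen run in parallel, same wells: FXR-UAS-bla HEK 293T cells dosed 16 h at 37 C, viability read by CellTiter-Glo luminescence after 30 min at room temperature.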

[10] = target: Bile acid receptor (Homo sapiens) (UniProt Q96RI1); assay: qHTS assay to identify small molecule agonists of the farnesoid-X-receptor (FXR) signaling pathway (AID 743220; active = well fitted activation curve with a large enough effect in the signal ratio in the repeat runs, not every such curve was filed as active; the % refers to the signal ratio)
How it was run: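 Beta-lactamase reporter under UAS control in GeneBLAzer FXR HEK 293T cells (5000/well) measured with LiveBLAzer FRET substrate after 2 h at room temperature. Compound exposure lasted 16 h at 37C.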

[11] = qHTS assay to identify small molecule antagonists of the farnesoid-X-receptor (FXR) signaling pathway - cell viability counter screen (AID 743221; active = well fitted cell-killing curve with a large enough effect in the repeat runs, not every such curve was filed as active; also: nearly all actives have a fitted effect of over 50% in size; also: potency is read from the fitted curve at half-maximal effect)
How it was run: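 In GeneBLAzer FXR-UAS-bla HEK 293T cells stimulated with 50 uM chenodeoxycholic acid (final), compounds acted for 16 h at 37 C. Viability was assessed afterwards by CellTiter-Glo luminescence.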

[12] = qHTS assay to identify small molecule agonists of the vitamin D receptor (VDR) signaling pathway - cell viability counter screen (AID 743224); also: nearly all actives have a fitted effect of over 50% in size; also: potency is read from the fitted curve at half-maximal effect
How it was run: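 Viability is measured in the same wells as the VDR-bla reporter assay: after 16 h compound treatment and 2 h substrate loading, CellTiter-Glo is added and luminescence read 30 min later.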

[13] = target: Peroxisome proliferator-activated receptor delta (Homo sapiens) (UniProt Q03181); assay: qHTS assay to identify small molecule agonists of the peroxisome proliferator-activated receptor delta (PPARd) signaling pathway (AID 743212; calls by dose curve)
How it was run: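 Quantitative high-throughput agonist screen in a HEK293H beta-lactamase reporter line under UAS control. Compounds in DMSO, at 37 C. Fluorescence read after 2 h with FRET substrate at room temperature.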

[14] = target: Peroxisome proliferator-activated receptor delta (Homo sapiens) (UniProt Q03181); assay: qHTS assay to identify small molecule antagonists of the peroxisome proliferator-activated receptor delta (PPARd) signaling pathway (AID 743215; active = well fitted inhibition curve with a large enough effect in the signal ratio in the repeat runs, not every such curve was filed as active; the % refers to the signal ratio;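 also: cells stimulated with agonist L165041 at 300 nM final during compound exposure; series mostly up to about 62 µM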)
How it was run: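 Inhibition of L165041-driven (300 nM final) PPARd signaling is scored in HEK293H UAS-bla cells. Exposure lasts 17 h at 37 C; beta-lactamase activity is then read by FRET substrate fluorescence after 2 h at room temperature.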

[15] = target: Vitamin D3 receptor (Homo sapiens) (UniProt P11473); assay: qHTS assay to identify small molecule agonists of the vitamin D receptor (VDR) signaling pathway (AID 743222; calls by dose curve)
How it was run: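 Quantitative HTS agonist-mode screen: compounds in DMSO were pin-transferred onto VDR-bla cells and incubated 16 h at 37C, 5% CO2. Reporter activity was detected with LiveBLAzer B/G FRET substrate after 2 h at room temperature.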

[16] = qHTS assay for small molecule activators of the heat shock response signaling pathway (AID 743210; active = well fitted activation curve with a large enough effect in the signal ratio in the repeat runs, with a control signal flat, not every such curve was filed as active; the % refers to the signal ratio;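 also: HeLa cells with beta-lactamase reporter driven by heat shock elements; series mostly up to about 63 µM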)
How it was run: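 Quantitative high-throughput format using an engineered HeLa line in which heat shock response elements drive beta-lactamase; after 5 h with compound, cells received a B/G FRET substrate and fluorescence was read.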

[17] = target: Bile acid receptor (Homo sapiens) (UniProt Q96RI1); assay: qHTS assay to identify small molecule antagonists of the farnesoid-X-receptor (FXR) signaling pathway (AID 743217; active = well fitted inhibition curve with a large enough effect in the signal ratio in the repeat runs, not every such curve was filed as active; the % refers to the signal ratio; also: potency is read from the fitted curve at half-maximal effect)
How it was run: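 Antagonist mode against 50 uM (final) chenodeoxycholic acid stimulation in FXR-bla HEK 293T cells, 16 h at 37 °C. Inhibition detected as reduced beta-lactamase activity via LiveBLAzer B/G FRET fluorescence after 2 h at room temperature.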

[18] = target: Vitamin D3 receptor (Homo sapiens) (UniProt P11473); assay: qHTS assay to identify small molecule antagonists of the vitamin D receptor (VDR) signaling pathway (AID 743223; active = well fitted inhibition curve with a large enough effect in the signal ratio in the repeat runs, not every such curve was filed as active; the % refers to the signal ratio)
How it was run: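 Agonist 1alpha,25-dihydroxyvitamin D3 (3 nM in well) was added with each compound to VDR-bla cells preincubated 4 h. Cells stood 16 h at 37C, then FRET substrate 2 h at room temperature; fluorescence intensity recorded.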

[19] = qHTS assay for small molecule agonists of the antioxidant response element (ARE) signaling pathway (AID 743202; active = well fitted activation curve with a large enough effect in the signal ratio in the repeat runs, not every such curve was filed as active; the % refers to the signal ratio)
How it was run: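 Agonist mode reporter screen: HepG2 cells with ARE-controlled beta-lactamase are incubated with test compounds for 16 h at 37 C, and beta-lactamase activity is measured as fluorescence of cleaved B/G FRET substrate.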

[20] = target: Aryl hydrocarbon receptor (Homo sapiens) (UniProt P35869); assay: qHTS assay to identify small molecule that activate the aryl hydrocarbon receptor (AhR) signaling pathway (AID 743085);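 also: HG2L7.5c1 human HepG2 liver cells with stably integrated DRE-driven firefly reporter; series mostly up to about 70 µM; nearly all actives have a fitted effect of over 15% in size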
How it was run: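 24 h compound exposure, 37C, HepG2-derived HG2L7.5c1 cells with DRE-responsive luciferase. Readouts: fluorescence viability, then luminescence at room temperature after 30 min.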

Chain of Bile acid receptor (Homo sapiens) (Q96RI1 whole entry, looked up): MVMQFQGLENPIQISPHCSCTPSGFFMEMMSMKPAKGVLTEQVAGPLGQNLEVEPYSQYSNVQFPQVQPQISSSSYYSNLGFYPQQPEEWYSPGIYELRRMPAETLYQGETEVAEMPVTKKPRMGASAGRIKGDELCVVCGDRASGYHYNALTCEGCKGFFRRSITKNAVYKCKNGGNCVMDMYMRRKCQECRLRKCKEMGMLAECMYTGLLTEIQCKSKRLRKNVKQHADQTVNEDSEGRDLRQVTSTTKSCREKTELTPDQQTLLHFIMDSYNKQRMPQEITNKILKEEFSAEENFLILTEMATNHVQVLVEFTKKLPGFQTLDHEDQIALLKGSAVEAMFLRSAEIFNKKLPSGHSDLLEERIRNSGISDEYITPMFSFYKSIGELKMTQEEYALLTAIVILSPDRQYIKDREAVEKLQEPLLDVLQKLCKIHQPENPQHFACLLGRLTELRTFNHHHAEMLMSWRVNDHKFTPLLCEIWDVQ
Chain of Peroxisome proliferator-activated receptor delta (Homo sapiens) (Q03181 whole entry, looked up): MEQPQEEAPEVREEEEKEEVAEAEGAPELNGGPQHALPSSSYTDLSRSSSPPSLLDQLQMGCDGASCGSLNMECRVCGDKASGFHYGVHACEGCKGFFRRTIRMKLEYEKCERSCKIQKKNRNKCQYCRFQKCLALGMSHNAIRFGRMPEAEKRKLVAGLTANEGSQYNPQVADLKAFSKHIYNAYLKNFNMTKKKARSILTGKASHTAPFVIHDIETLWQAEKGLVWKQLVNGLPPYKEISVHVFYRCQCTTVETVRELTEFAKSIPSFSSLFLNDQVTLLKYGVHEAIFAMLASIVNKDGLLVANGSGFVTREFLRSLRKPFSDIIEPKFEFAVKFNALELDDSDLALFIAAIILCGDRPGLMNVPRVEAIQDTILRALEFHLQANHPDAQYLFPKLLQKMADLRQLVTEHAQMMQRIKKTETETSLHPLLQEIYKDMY
Chain of Vitamin D3 receptor (Homo sapiens) (P11473 whole entry, looked up): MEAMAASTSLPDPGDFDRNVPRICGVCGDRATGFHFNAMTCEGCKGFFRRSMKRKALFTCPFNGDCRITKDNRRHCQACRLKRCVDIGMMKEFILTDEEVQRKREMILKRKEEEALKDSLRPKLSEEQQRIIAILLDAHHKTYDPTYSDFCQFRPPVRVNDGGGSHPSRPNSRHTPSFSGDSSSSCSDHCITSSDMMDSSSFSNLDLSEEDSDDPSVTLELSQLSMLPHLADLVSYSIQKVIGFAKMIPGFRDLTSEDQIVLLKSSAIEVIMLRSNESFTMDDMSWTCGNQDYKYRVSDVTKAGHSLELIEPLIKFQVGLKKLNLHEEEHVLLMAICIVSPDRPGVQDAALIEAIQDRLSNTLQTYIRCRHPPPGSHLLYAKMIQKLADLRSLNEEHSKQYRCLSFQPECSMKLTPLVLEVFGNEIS
Chain of Peroxisome proliferator-activated receptor gamma (Homo sapiens) (P37231 whole entry, looked up): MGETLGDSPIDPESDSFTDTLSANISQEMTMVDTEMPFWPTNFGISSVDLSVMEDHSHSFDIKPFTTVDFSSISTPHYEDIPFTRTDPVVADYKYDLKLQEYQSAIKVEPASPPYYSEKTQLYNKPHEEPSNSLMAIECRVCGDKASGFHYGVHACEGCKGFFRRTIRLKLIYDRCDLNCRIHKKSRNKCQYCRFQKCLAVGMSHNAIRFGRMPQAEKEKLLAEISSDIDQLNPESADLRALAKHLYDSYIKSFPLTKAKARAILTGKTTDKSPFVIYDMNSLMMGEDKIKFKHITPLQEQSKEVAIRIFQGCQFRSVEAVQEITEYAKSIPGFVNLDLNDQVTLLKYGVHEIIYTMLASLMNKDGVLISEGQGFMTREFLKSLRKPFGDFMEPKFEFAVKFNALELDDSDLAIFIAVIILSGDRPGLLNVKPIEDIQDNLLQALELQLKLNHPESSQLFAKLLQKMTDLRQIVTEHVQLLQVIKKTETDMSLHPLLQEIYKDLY
Chain of Aryl hydrocarbon receptor (Homo sapiens) (P35869 whole entry, looked up): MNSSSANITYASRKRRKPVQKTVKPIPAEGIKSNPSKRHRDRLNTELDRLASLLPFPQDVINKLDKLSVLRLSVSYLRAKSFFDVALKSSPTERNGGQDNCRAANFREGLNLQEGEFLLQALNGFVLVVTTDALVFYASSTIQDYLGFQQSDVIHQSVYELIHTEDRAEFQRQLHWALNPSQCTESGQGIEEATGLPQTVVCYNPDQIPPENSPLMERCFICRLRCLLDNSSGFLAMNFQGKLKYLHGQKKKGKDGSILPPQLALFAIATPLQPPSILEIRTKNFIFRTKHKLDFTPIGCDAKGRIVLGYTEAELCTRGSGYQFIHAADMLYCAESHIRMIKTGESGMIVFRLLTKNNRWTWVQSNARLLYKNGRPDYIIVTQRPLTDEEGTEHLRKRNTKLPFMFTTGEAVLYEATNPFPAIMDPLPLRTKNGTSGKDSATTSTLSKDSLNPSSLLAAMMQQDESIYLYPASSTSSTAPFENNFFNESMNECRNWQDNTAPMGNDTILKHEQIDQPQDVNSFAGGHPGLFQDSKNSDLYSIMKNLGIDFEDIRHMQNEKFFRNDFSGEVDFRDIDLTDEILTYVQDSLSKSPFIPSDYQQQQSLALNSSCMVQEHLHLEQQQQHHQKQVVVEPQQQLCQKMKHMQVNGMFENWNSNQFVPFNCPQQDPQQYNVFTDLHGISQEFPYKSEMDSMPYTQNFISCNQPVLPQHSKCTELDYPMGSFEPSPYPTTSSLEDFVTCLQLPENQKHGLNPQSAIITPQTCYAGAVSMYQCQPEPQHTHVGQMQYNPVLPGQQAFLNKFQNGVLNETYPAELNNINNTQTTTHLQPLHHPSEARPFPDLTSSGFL

Compound	Potency [1]	Potency [2]	Potency [3]	Potency [4]	Potency [5]	Potency [6]	Potency [7]	Potency [8]	Potency [9]	outcome [10]	Potency [11]	Potency [12]	outcome [13]	Potency [14]	outcome [15]	Potency [16]	Potency [17]	Potency [18]	Potency [19]	Potency [20]
CN1C[C@H](C(=O)N[C@]2(C)O[C@@]3(O)[C@@H]4CCCN4C(=O)[C@H](Cc4ccccc4)N3C2=O)C=C2c3cccc4[nH]cc(c34)C[C@H]21	21.8 µM (active) and inactive	inactive	43.8 µM (active) and inactive	inactive	inactive	inactive	inactive	inactive	inactive	inactive	inactive	inactive	–	–	–	–	–	–	–	–
CC(C)(C)CC(C)(C)c1ccc(O)cc1	–	–	–	inactive	–	54.9 µM (active) and 29.8 µM (active)	34.7 µM (active)	27.5 µM (active)	54.8 µM (active) and inactive	inactive	49 µM (active)	15.5 µM (active) and inactive	inactive	inactive	inactive	–	–	–	–	–
COc1ccccc1N1CCNCC1	inactive	inactive	inactive	inactive	inactive	inactive	inactive	–	inactive	inactive	–	–	inactive	inactive	inactive	inactive	inactive	inactive	–	–
O=C(N/N=C/c1ccc([N+](=O)[O-])o1)c1cc([N+](=O)[O-])cc([N+](=O)[O-])c1O	29.8 µM (active)	inactive	inactive	inactive	–	–	–	inactive	inactive	inactive	inactive	–	inactive	inactive	inactive	inactive	inactive	inactive	–	–
CC(C)(C)OOC(C)(C)CCC(C)(C)OOC(C)(C)C	inactive	–	–	inactive	–	inactive	–	inactive	inactive	–	inactive	inactive	–	–	inactive	inactive	–	–	inactive	–
O=P(OCC(Br)CBr)(OCC(Br)CBr)OCC(Br)CBr (stereo not given)	–	–	44.2 µM (active)	–	36.6 µM (active)	inactive	–	–	–	inactive	inactive	–	inactive	–	–	–	46.5 µM (active)	–	–	inactive
CC(CC(C(N)=O)(c1ccccc1)c1ccccc1)N(C)C (stereo not given)	–	–	inactive	inactive	inactive	inactive	–	inactive	inactive	–	inactive	–	inactive	inactive	inactive	inactive	–	inactive	–	–
COc1cc(C[C@@H](C)N)c(OC)cc1Br	–	–	inactive	inactive	inactive	inactive	–	–	31.5 µM (active)	–	–	inactive	–	–	–	inactive	–	–	–	inactive
c1ccc2c(c1)-c1cccc3cccc-2c13	inactive	–	–	inactive	inactive	inactive	inactive	inactive	inactive	–	–	inactive	–	–	inactive	inactive	–	inactive	–	–
C=CCc1ccc(OC(=O)Cc2ccccc2)c(OC)c1	inactive	inactive	–	inactive	–	inactive	inactive	inactive	inactive	–	inactive	–	inactive	–	inactive	inactive	–	–	inactive	–
CC(=O)OC(c1ccccc1)C(Cl)(Cl)Cl (stereo not given)	inactive	inactive	–	inactive	inactive	inactive	inactive	inactive	inactive	inactive	inactive	–	inactive	inactive	inactive	inactive	inactive	–	–	–
CCCSP(=S)(OCC)Oc1ccc(SC)cc1 (stereo not given)	inactive	inactive	inactive	inactive	inactive	–	inactive	inactive	inactive	inactive	inactive	–	inactive	–	inactive	–	inactive	inactive	inactive	–
Cc1nnc(-c2ccccc2)c(=O)n1N	inactive	inactive	–	inactive	inactive	–	inactive	inactive	inactive	–	–	–	inactive	inactive	inactive	inactive	inactive	–	inactive	–
C=C(Cl)Cl	inactive	inactive	–	inactive	–	inactive	–	inactive	inactive	–	inactive	inactive	inactive	inactive	–	inactive	–	–	inactive	–
C#CC(O)(C=CCl)CC (stereo not given)	–	–	inactive	inactive	inactive	inactive	inactive	inactive	inactive	inactive	inactive	inactive	inactive	inactive	inactive	inactive	inactive	inactive	–	–
CCC(C)Cl (stereo not given)	inactive	inactive	inactive	inactive	inactive	inactive	–	inactive	inactive	–	inactive	inactive	–	–	inactive	inactive	–	inactive	inactive	–
O=C([O-])c1ccccn1.O=C([O-])c1ccccn1.O=C([O-])c1ccccn1.[Cr+3]	inactive	inactive	inactive	inactive	inactive	inactive	–	inactive	inactive	–	inactive	inactive	–	–	–	inactive	–	–	inactive	–
CNC(=O)Oc1cccc(N=CN(C)C)c1	inactive	inactive	–	–	inactive	–	–	–	inactive	–	inactive	–	inactive	inactive	inactive	–	inactive	inactive	–	–
